Screening data: PubChem, National Center for Advancing Translational Sciences (NCATS)
Most compounds without a hit are left out; they make up all but 11% or so of the library.
ALDH1A1 inh: qHTS Assay for Inhibitors of Aldehyde Dehydrogenase 1 (ALDH1A1); 220,000 tested, 7.3% active; Aldehyde dehydrogenase 1A1 (Homo sapiens), P00352; Purified ALDH1A1, NADH fluorescence, propionaldehyde substrate; Potency, µM (series often up to 75.3 µM), actives largely listed as inhibitors
Target sequence (P00352 whole entry, looked up): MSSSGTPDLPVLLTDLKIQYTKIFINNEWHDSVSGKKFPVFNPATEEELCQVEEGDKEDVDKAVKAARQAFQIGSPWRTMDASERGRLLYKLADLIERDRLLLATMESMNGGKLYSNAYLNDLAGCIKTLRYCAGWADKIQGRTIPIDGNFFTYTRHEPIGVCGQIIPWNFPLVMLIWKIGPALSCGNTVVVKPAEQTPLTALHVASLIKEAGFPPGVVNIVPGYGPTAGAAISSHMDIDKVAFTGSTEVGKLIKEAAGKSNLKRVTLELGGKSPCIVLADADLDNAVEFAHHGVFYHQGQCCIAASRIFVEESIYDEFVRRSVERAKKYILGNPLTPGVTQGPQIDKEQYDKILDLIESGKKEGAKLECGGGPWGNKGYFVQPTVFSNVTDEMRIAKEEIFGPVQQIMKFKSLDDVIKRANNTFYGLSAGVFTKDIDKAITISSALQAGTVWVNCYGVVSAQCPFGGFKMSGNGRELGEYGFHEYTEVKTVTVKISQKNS
PNC assembly inh: High Content Assay for Compounds that inhibit the Assembly of the Perinucleolar Compartment; 140,000 tested, 3.1% active; PC3M PTB-GFP, PNC prevalence imaging, 16 h; active compounds read low; activity change (PNC), negative = inhibition, % at 10 µM; AID 2417, 2010;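 active = readout at or below -70, meaning at least 70% loss of cells showing the perinucleolar compartment, a nuclear body marking cancer cells; inconclusive = readout between -30 and a set limit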
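Read-out is percentage of cells bearing a perinucleolar compartment, from automated 20x imaging of fixed, Hoechst-stained PC3M PTB-GFP cells. Cells were seeded 4 h, then exposed 16 h to compound (23 nl of library stock) in duplicate plates.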
JMJD2E inh: qHTS Assay for Inhibitors of Human Jumonji Domain Containing 2E (JMJD2E) | 230,000 tested, 1.6% active | Potency, µM (series often up to 57.1 µM), actives largely listed as inhibitors | AID 2147, 2009 | Lysine-specific demethylase 4E (Homo sapiens), B2RXH2 | JMJD2E catalytic domain, FDH-coupled NADH fluorescence (FDH is formaldehyde dehydrogenase); note: nearly all actives have a fitted effect of over 50% in size
HPGD block: qHTS Assay for Inhibitors of HPGD (15-Hydroxyprostaglandin Dehydrogenase); 15-hydroxyprostaglandin dehydrogenase [NAD(+)] (Homo sapiens), P15428; AID 894, 2007; purified HPGD, NADH fluorescence kinetic, PGE2 substrate; Potency, µM, actives largely listed as inhibitors; 150,000 tested, 4.3% active
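NADH formation kinetics: reaction with 30 uM PGE2 and 1 mM NAD+ (final), 20 nM enzyme, Tris-HCl pH 8 with Tween 20, after 15 min compound preincubation at room temperature. Fluorescence change, last versus first of five reads.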
Of the large screens only hits and unclear results are named; the others gave an inactive call. Unless noted, calls come from the whole dose curve; as a rule, active = well fitted inhibition curve with a large enough effect (not every such curve was filed as active); inconclusive = small, poorly fitted or top-dose-only effect, or another doubt; inactive = no such curve, though single readings can be large or run the other way.

O=C(O)CCc1ccc(-c2ccc(Cl)cc2)n1NC(=O)c1ccc(O)cc1	none (no result: PNC assembly inh, HPGD block)
CCNC(=O)C(=O)N/N=C/c1cc([N+](=O)[O-])ccc1O	JMJD2E inh 25µM (no result: PNC assembly inh, HPGD block)
O=C1N=C(c2ccccc2)S/C1=C\c1cccs1	ALDH1A1 inh 3.55µM, HPGD block 5.62µM
CCn1c(CNc2ccc(Cl)cc2)nnc1SCC#N	none (no result: PNC assembly inh, HPGD block)
COc1ccc(C(=O)On2c(-c3ccc(Br)cc3)nc3ccccc3c2=O)cc1	ALDH1A1 inh inconclusive
CCOC(=O)c1c(NC(=O)c2ccccc2)sc2c1CCc1ccccc1-2	ALDH1A1 inh inconclusive, JMJD2E inh inconclusive, HPGD block inconclusive
O=C1C=C(c2ccccc2)C(=O)N1Nc1ccccc1	ALDH1A1 inh 22.4µM, HPGD block inconclusive
CC#CCN1c2ccccc2[C@]23C[C@@H](C(=O)OC)N(C(=O)COCc4ccccc4)C2=NC(C(=O)OC)=C(C(=O)OC)[C@H]13	none (no result: PNC assembly inh)
Cc1cccc([C@H]2[C@@H]3C=CCC[C@@H]3C(=O)N2Cc2ccccc2)c1	ALDH1A1 inh 28.2µM (no result: PNC assembly inh, JMJD2E inh)
NC(=O)CC1NC(=O)c2cc([N+](=O)[O-])cc(I)c2OCCC(C(N)=O)NC(=O)[C@@H]2CCCN2C1=O (stereo partly specified)	none
O=c1[nH]c2c(s1)C(c1ccccc1)C1C3CCC(C3)C1S2 (stereo unspecified)	ALDH1A1 inh 20µM, PNC assembly inh inconclusive, HPGD block inconclusive
O=P(/C(=N/O)Sc1ccccc1)(N1CCOCC1)N1CCOCC1	PNC assembly inh inconclusive
Cc1nn(C2CCS(=O)(=O)C2)c(Cl)c1/C=C/C(=O)OCC(=O)Nc1ccccc1OC(F)F (stereo unspecified)	none
O=c1cnc2cnc(N3CCOCC3)nc2n1C1CC1	none (no result: PNC assembly inh, JMJD2E inh, HPGD block)
COc1cc(C2=NOC(C(=O)NCc3ccco3)C2)cc(OC)c1OC (stereo unspecified)	PNC assembly inh inconclusive
COc1cccc(NC(=S)N(CCCN2CCOCC2)C(C)c2cc3ccccc3o2)c1 (stereo unspecified)	none (no result: PNC assembly inh, HPGD block)
CN1CCN(S(=O)(=O)c2ccc(Sc3nnnn3-c3ccccc3)c([N+](=O)[O-])c2)CC1	none
Cc1ccc(NC(=O)CN2C(=O)S/C(=C\c3ccc(-c4cccc(C(=O)O)c4C)o3)C2=O)cc1	ALDH1A1 inh inconclusive, JMJD2E inh inconclusive, HPGD block 10µM
COc1cc([C@@H]2Oc3cc([C@H]4Oc5cc(O)cc(O)c5C(=O)[C@H]4O)ccc3O[C@H]2CO)ccc1O	ALDH1A1 inh inconclusive, JMJD2E inh 28µM, HPGD block 35µM (no result: PNC assembly inh)
Cc1nc2ncnn2c(N2CCCC(C(=O)Nc3ccc4c(c3)CCC4)C2)c1C (stereo unspecified)	ALDH1A1 inh inconclusive, JMJD2E inh inconclusive, HPGD block 28µM
O=C(Nc1ccc2ccccc2c1)c1ccc(NS(=O)(=O)c2ccc(Br)s2)cc1	none
CCOC(=O)c1ccc(NC(=O)CSCCC(=O)O)cc1	ALDH1A1 inh 31.6µM (no result: PNC assembly inh, HPGD block)
Nn1c(Cc2ccccc2F)nnc1SCC(=O)N1CC(=O)Nc2ccccc21	PNC assembly inh -100
O=S(=O)(c1ccccc1)c1nc(-c2ccco2)oc1N1CCOCC1	none
O=Cc1sc(N2CCOCC2)nc1-c1ccccc1	ALDH1A1 inh 8.91µM (no result: PNC assembly inh, HPGD block)
N#CC1=C(N)SC(N)=C(C#N)C1C1C=CCCC1 (stereo unspecified)	ALDH1A1 inh 22µM, JMJD2E inh inconclusive
COCCn1c(=O)c(-c2ccc(F)cc2)nc2cnc(Nc3cccc(OC)c3)nc21	none (no result: PNC assembly inh, JMJD2E inh, HPGD block)
COc1cccc(C(=O)NC(=S)Nc2ccc(N(C)C)cc2)c1	ALDH1A1 inh 10µM
CC(C)(C)NC(=O)CON=C1c2ccccc2-c2ccccc21	HPGD block inconclusive
CNc1nc(-c2c[nH]c3ccccc23)cs1	ALDH1A1 inh 7.1µM, JMJD2E inh inconclusive
Cc1ccccc1N=Cc1cccc(O)c1O	ALDH1A1 inh 5µM, PNC assembly inh inconclusive, JMJD2E inh 11µM
Cc1ccc(S(=O)(=O)N(C)c2c(C)ccc(S(=O)(=O)NC(C)(C)C)c2C)cc1	ALDH1A1 inh inconclusive (no result: PNC assembly inh, HPGD block)
Cc1ccc(C(CC(=O)c2ccc(Cl)cc2)C(=O)O)cc1 (stereo unspecified)	none (no result: PNC assembly inh, HPGD block)
Cc1ccc2nc(C(F)OC(F)(F)F)[nH]c2c1 (stereo unspecified)	ALDH1A1 inh 0.708µM, HPGD block inconclusive
COC(=O)c1cc2ccsc2n1Cc1ccccc1F	PNC assembly inh inconclusive
CC1CCN(c2ccc(C=O)o2)CC1	ALDH1A1 inh 14.1µM (no result: PNC assembly inh, HPGD block)
CCc1nnc(NC(=O)c2cccc(S(=O)(=O)N(C)c3ccccc3)c2)s1	HPGD block 28.2µM
CCCc1cc(N2CCCC(C(=O)Nc3ccc(OC)cc3OC)C2)n2ncnc2n1 (stereo unspecified)	ALDH1A1 inh inconclusive, HPGD block 28µM
CNc1nc(C)nc(N/N=C/c2ccccc2)n1	ALDH1A1 inh 13µM (no result: PNC assembly inh, HPGD block)
CC1(C)S[C@@H]2[C@H](NC(=O)C3(N)CCCCC3)C(=O)N2[C@@H]1C(=O)O	none (no result: PNC assembly inh, JMJD2E inh)
O=[N+]([O-])c1cccnc1Oc1ccc(C2SCCS2)cc1	ALDH1A1 inh 18µM (no result: PNC assembly inh, HPGD block)
COC(=O)c1c(-c2ccco2)csc1NC(=O)C1CC=CCC1C(=O)O (stereo unspecified)	ALDH1A1 inh 13µM (no result: HPGD block)
CC(C)Oc1cc(O)c2c(c1)OCC=C2CCC(=O)O	none (no result: PNC assembly inh, JMJD2E inh)
COCCn1c(=O)c(-c2cccs2)nc2cnc(Nc3ccccc3)nc21	none (no result: PNC assembly inh, JMJD2E inh)
COC(=O)[C@@]1(Cc2ccc(OC)cc2)[C@H]2c3cc(C(=O)N(C)C)n(CCc4ccccn4)c3C[C@H]2CN1C(=O)c1ccccc1	none (no result: PNC assembly inh)
CCCc1cnc(N2CCN(S(=O)(=O)c3cccs3)CC2)nc1	JMJD2E inh inconclusive (no result: PNC assembly inh, HPGD block)
O=C(Cn1nnc(-c2ccccc2-n2cnnn2)n1)c1ccccc1	ALDH1A1 inh 13µM, PNC assembly inh inconclusive
Cc1c(NC(=O)c2cc(-c3cccs3)on2)c(=O)n(-c2ccccc2)n1C	ALDH1A1 inh 31.6µM, PNC assembly inh inconclusive
CC(=O)N1Cc2ccccc2C(C)CC12CCCC2 (stereo unspecified)	none
COc1ccc2cc(-c3[nH]ncc3CN3CCCC3c3nonc3C)ccc2c1 (stereo unspecified)	none (no result: PNC assembly inh, HPGD block)
CCC1(C)OC(=O)NN(c2ccc(C)cc2)C1(C)O (stereo unspecified)	none
Cc1ccc(S(=O)(=O)N2CCCC(C(=O)Nc3ccc(C(=O)O)cc3)C2)cc1Cl (stereo unspecified)	none (no result: PNC assembly inh, HPGD block)
CO/N=C(\CCC(=O)O)c1cccs1	none (no result: ALDH1A1 inh, PNC assembly inh, HPGD block)
CCN=c1sc(C(=O)NCCc2ccccc2)cc(=O)n1CC	ALDH1A1 inh 6.3µM
COc1ccc(OCc2nnc(SCC(=O)N(C)Cc3ccccc3)n2N)cc1	ALDH1A1 inh 8.91µM (no result: PNC assembly inh, HPGD block)
Cc1ccccc1-c1cc(Nc2ccc(F)cc2)ncn1	HPGD block 14µM (no result: PNC assembly inh)
Cc1cc2oc(=O)cc(-c3ccccc3)c2c(C)c1-c1sccc1C=O	ALDH1A1 inh inconclusive, HPGD block 40µM (no result: PNC assembly inh, JMJD2E inh)
